Compound activity (PubChem)
A selection: hits, their analogues and other compounds. The true share with any hit is near 2.9%.
Nrf2 activator – qHTS of Nrf2 Activators; AREc32 ARE-luciferase reporter (MCF7-derived line), luminescence, 24 h; Potency, µM (highest dose often 46.1 µM), for the others: at the top dose activation, most hits filed as activators; 0.31% of 410,000 active; further: % of control where 0% means no effect; nearly all actives have a fitted effect of over 65% in size
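AREc32 cells carrying an ARE-driven firefly luciferase, 1000 cells/well in OPTI-MEM with 5% FBS, dosed after overnight attachment and incubated 24 hr at 37 deg C. Steady-Glo luminescence read after 30 min at RT.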
S2 tox – Viability Counterscreen for Primary qHTS for Inhibitors of ATXN expression | S2 cells (HEK-293 line with an ATXN2-luciferase reporter) viability, CellTiter-Fluor protease fluorescence, 24 h | Potency, µM (highest dose often 56.7 µM), hits mostly cytotoxic | 0.49% of 400,000 active | AID 651635, 2014; further: nearly all actives have a fitted effect of over 40% in size
A549 tox – Nrf2 qHTS screen for inhibitors: counterscreen for cytotoxicity | Potency, µM (top dose mostly 46 µM), for the others: at the highest dose activity change, negative = cytotoxicity, usual class: inhibitors | A549 ARE-Fluc cells, CellTiter-Fluor viability, 18-24 h | 0.16% of 390,000 active; further: on the % scale 0 is the no-effect control and ±100 the full control effect
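A549 ARE-Fluc cells in 5% FBS OPTI-MEM, 5000 cells/well, rested 2 h then exposed to compounds in concentration-response for 18-24 h at 37 °C. Viability by CellTiter-Fluor fluorescence (Ex 405/Em 525) after 30 min; luciferase luminescence (BugLite, 15 min, RT) read afterwards.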
Nrf2 inh – Nrf2 qHTS screen for inhibitors; 2.1% of 360,000 active; A549 ARE-Fluc reporter, luciferase luminescence, 18-24 h; Potency, µM (top dose mostly 46 µM), without a hit: at the highest dose activity change, negative = inhibition, most hits filed as inhibitors; further: on the % scale 0 is the no-effect control and ±100 the full control effect; nearly all actives have a fitted effect of over 60% in size
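Two sequential reads on A549 ARE_Fluc cells exposed to compound for 18-24 h: a CellTiter-Fluor fluorescence read for viability, then a luciferase luminescence read for Nrf2/ARE activity.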
ATXN2 expr inh – Primary qHTS for Inhibitors of ATXN expression; HEK-293 ATXN2-luciferase reporter, luminescence, 24 h; Potency, µM (top dose mostly 57 µM), without a hit: at the highest dose activity change, negative = inhibition, hits mostly inhibitors; 0.72% of 360,000 active; further: on the % scale 0 is the no-effect control and ±100 the full control effect; nearly all actives have a fitted effect of over 55% in size
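qHTS (up to 57 uM final) was run with 24 h compound exposure of reporter cells at 37 °C. Each well was multiplexed: SteadyGlo luminescence measured ATXN2-luciferase expression after a fluorogenic Gly-Phe-AFC viability readout (25 uM final).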
Starred values were filed as active, the others as inactive; i = inactive; ? = inconclusive; nt = not tested or not shown; ! = not confirmed by another sample; [ ] = remark or other dose. The call rests on the fitted dose curve; in most records, active means well fitted curve in the direction sought with a large enough effect; inconclusive means small, poorly fitted or top-dose-only effect, or another doubt; inactive means no such curve, though single readings can be large; an effect the other way counts as inactive or inconclusive. Potency means the concentration at half of the fitted maximal effect.

SMILES	Nrf2 activator	S2 tox	A549 tox	Nrf2 inh	ATXN2 expr inh
CCC(=O)NC(c1ccc2c(c1)OCO2)c1cc(Cl)c2cccnc2c1O (stereo unspecified)	nt	nt	-6%	8%	nt
CCOc1cc(C2NN=C(c3ccccc3)S2)ccc1OCc1ccccc1Cl (stereo unspecified)	?	i	4%	?	59%
FC(F)(F)c1ccncc1-c1nnnn1-c1ccc(Cl)cc1	-1%	i	0%	-4%	-21%
CCCn1nc([N+](=O)[O-])c(C(C#N)c2nc3ccccc3s2)c(Cl)c1=O (stereo unspecified)	?	i	13µM*	?	-1%
Cc1cccc2sc(N(CCN3CCOCC3)C(=O)CCS(=O)(=O)c3ccccc3)nc12	25%	nt	3%	?	?
O=C(NCC1CCCO1)C(c1ccncc1)N(Cc1cccs1)C(=O)Cn1nnc(-c2ccc(F)cc2)n1 (stereo unspecified)	0%	?	-6%	?	-19%
O=C(Nc1nnc(S(=O)(=O)N2CCCCC2)s1)c1cccc(Br)c1	3%	?	-8%	26µM*	2%
Fc1cccc(CNCC2CCCO2)c1 (stereo unspecified)	0%	i	-2%	1%	-8%
O=S(=O)(Nc1nc2ccccc2nc1N1CCN(c2ccccc2)CC1)c1ccc(F)cc1	-1%	i	?	26µM*	2%
Cc1cccnc1NC(=O)c1ccco1	0%	i	-1%	7%	-4%
O=C(Nc1ccc(OC(F)(F)F)cc1)Nc1cccc([N+](=O)[O-])c1	0%	16µM*	?	21µM*	?
CCOC(=O)N1CCN(C(=O)CCCn2c(=S)[nH]c3ccc(Br)cc3c2=O)CC1	-1%	?	-11%	?	-3%
CCCCN(CCCC)S(=O)(=O)c1ccc(NS(=O)(=O)c2ccc(NC(C)=O)cc2)cc1	0%	i	-10%[1.84 µM]	16µM*	-15%
CC(C)[n+]1ccn(C2=C([O-])c3ccccc3C(=O)/C2=N\S(=O)(=O)c2ccccc2)c1	-2%	i	-8%	23µM*	-41%
CCc1noc(C)c1C(=O)N1CCC(CCC(=O)Nc2cccc(C)c2)CC1	0%	i	-14%	?	-20%
C[C@@H](Oc1ccc2[nH]nc(C=Cc3cnn(CCO)c3)c2c1)c1c(Cl)cncc1Cl	nt	nt	nt	nt	22µM*
CN(C)CCN1C(=O)c2cccc3cc(N)cc(c23)C1=O	nt	nt	nt	nt	5.4µM*
COc1ccc(S(=O)(=O)N2CCCOC2CNC(=O)C(=O)NCCc2ccco2)cc1OC (stereo unspecified)	0%	i	-5%	3%	-3%
COC(=O)c1ccc(S(=O)(=O)N2CCCN(Cc3ccc(F)cc3)CC2)n1C	0%	i	1%	13µM*	-17%
N#CC(C#N)=C(Nc1ccc(F)cc1)SCc1cccc(Br)c1	?	?	?	4.1µM*	?
CCOC(=O)C1CCCN(C(=O)c2cccs2)C1 (stereo unspecified)	0%	i	1%	-12%	-15%
Fc1ccc(CNC(=S)Nc2cccc(C(F)(F)F)c2)cc1	0%	i	10%	-28%	-21%
Cc1cccc(/C=C/C(=O)c2cc(Br)ccc(=O)c2O)c1	22µM*	i	?	?	12%
O=C(N/N=C/c1cccnc1)c1cc(-c2ccc(Br)cc2)nc2ccccc12	1%	i	-3%	-2%	-24%
Cc1nc2sc(C(N)=O)c(N)c2c(-c2ccc(Br)cc2)c1C(=O)Nc1ccc(Cl)cc1	-4%	?	1%	7%[9.27 µM]	32µM*
SMILES	Nrf2 activator	S2 tox	A549 tox	Nrf2 inh	ATXN2 expr inh
COc1cc(OC)c2c3c(c(C4CCCCC4)nc2c1)CCCC3	1%	i	-5%	20%	1%
C[C@@H]1CC=C[C@H]2[C@H]1C(=O)N(Cc1ccccc1)[C@H]2c1ccc2ccccc2c1Br	0%	28µM*	?	?	?
CCC(C)Sc1cc(-c2nc3ccc(C)cn3c2NCc2ccccc2)ccc1OC (stereo unspecified)	-3%	10µM*	16µM*	21µM*	18µM*
C=C1CC2(OC1=O)c1ccccc1CCc1ccccc12	?	nt	?	16µM*	6µM*
NC(=O)C(C(=O)/C=C/c1ccc(Cl)cc1)=C1SCCS1	7.9µM*	?	?	?	nt
CN(Cc1ccc(Cl)c(Cl)c1)C(=O)C1=CC=CN2CCS(=O)(=O)N=C12	0%	?	-4%	8.2µM*	nt
Cc1ccc2cccc(NC(=O)c3ccc(-c4cccc([N+](=O)[O-])c4)o3)c2n1	7%	i	3%	4%	-5%
COc1ccccc1N=Nc1nc(-c2ccccc2)c(-c2ccccc2)[nH]1	4%	35µM*	?	18µM*	-9%
CCCCc1cc(=O)oc2cc(OCC(=O)Nc3ccccn3)ccc12	13µM*	i	-6%	-9%	nt
Cc1ccc2nc(NCCN)c3ncc(C)n3c2c1	nt	nt	nt	nt	1.9µM*
CC(=O)NC(c1ccco1)c1cc(Cl)c2ccccc2c1O (stereo unspecified)	?	i	-8%	4%	-11%
C=CC[n+]1c(-c2ccc(OC)cc2)csc1NNC(=O)Nc1ccccc1	4%	i	-7%	15µM*	-6%
CCOC(=O)N1CCN(C(=O)c2ccc(S(=O)(=O)Nc3ccc(C)cc3)cc2)CC1	0%	i	-16%	10µM*	-14%
COc1ccc(CNc2nc(S(=O)(=O)c3ccccc3)c(Cl)s2)cc1OC	3%	i	-22%	15µM*	?
Nc1c(C(=O)NCc2ccccc2)c2nc3ccccc3nc2n1-c1ccc2c(c1)OCO2	0%	i	1%	?	22µM*
Clc1ccc(CON/C=N/c2ncnc3sccc23)cc1	0%	i	-11%	21µM*	-17%
O=C(c1cc2c(s1)-c1ccccc1S(=O)(=O)C2)N1CCN(Cc2ccccc2)CC1	3%	i	-15%	18µM*	?
Cc1cc(C)c(C(=O)/C=C/c2cccc3ccccc23)c(=O)[nH]1	-3%	?	?	18µM*	?
CN(c1ccc(C(=O)N2CCCCCC2)cc1)S(=O)(=O)c1ccc(Cl)cc1	-1%	i	-9%	23µM*	-19%
O=C(/C=C\c1ccccc1)Nc1nccs1	15%	i	1%	?	5%
COc1ccc(CCNC(=O)c2ccc(Cn3c(=O)c4ccccc4n(Cc4cccc(F)c4)c3=O)cc2)cc1OC	-2%	28µM*	-1%	?	?
CC(=O)c1cccc(NC(=O)c2ccc3c(=O)n4c(nc3c2)CCCCC4)c1	3%	i	1%	4%	19%
O=C(CCCSc1ccc(Cl)cc1)Nc1ccccc1O	14µM*	i	2%	2%	-12%
CCn1c(=O)c(C)nn2c3ccccc3nc12	0%	i	-2%	nt	3%
CCC(=O)N1CCc2cc(S(=O)(=O)NCCC(=O)NCc3ccc(C)cc3)ccc21	4%	i	0%	?	-21%
Cc1cc(N)c2cc(NC(=O)/C=C/c3ccccc3Cl)ccc2n1	-4%	8.9µM*	10%	3%	nt
